# PMC5540273 (PLoS ONE, 2017)
# How the values were obtained:
# Conditions in all cases: concentration: 1 μM, replicates: in singlicate; n = 1
# DRAK1 = system: T1, DRAK1
# T1 construct: gene STK17A
# DRAK2 = system: T2, DRAK2
# T2 construct: gene STK17B
# DYRK1A = system: DYRK1A
# DYRK1B = system: DYRK1B
# DYRK2 = system: DYRK2
# EGFR = system: EGFR
# EIF2AK1 = system: EIF2AK1
# EPHA1 = system: EPHA1
# EPHA2 = system: EPHA2
# EPHA3 = system: EPHA3
# EPHA4 = system: EPHA4
# EPHA5 = system: EPHA5
# EPHA6 = system: EPHA6
# EPHA7 = system: EPHA7
# EPHA8 = system: EPHA8
# EPHB1 = system: EPHB1
# EPHB2 = system: EPHB2
# EPHB3 = system: EPHB3
# EPHB4 = system: EPHB4
# EPHB6 = system: EPHB6
# 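Further: KINOMEscan kinase panel screen.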
Structure (SMILES),%Inh (DRAK1),%Inh (DRAK2),%Inh (DYRK1A),%Inh (DYRK1B),%Inh (DYRK2),%Inh (EGFR),%Inh (EIF2AK1),%Inh (EPHA1),%Inh (EPHA2),%Inh (EPHA3),%Inh (EPHA4),%Inh (EPHA5),%Inh (EPHA6),%Inh (EPHA7),%Inh (EPHA8),%Inh (EPHB1),%Inh (EPHB2),%Inh (EPHB3),%Inh (EPHB4),%Inh (EPHB6)
Cn1cncc1-c1ccc2ncnc(Nc3ccc(OCc4ccccc4)cc3)c2c1 [GW320571],6%,0%,12%,3%,0%,99.3%,96.7%,25%,17%,0%,13%,2%,19%,1%,12%,6%,0%,23%,8%,3%
Cc1cccc(-c2nc(-c3ccc(S(C)(=O)=O)cc3)sc2-c2ccnc(NCCc3ccccc3)c2)c1,0%,10%,0%,51%,0%,0%,1%,0%,0%,9%,0%,0%,15%,0%,0%,0%,10%,0%,0%,0%
CS(=O)(=O)c1ccc(-c2nc3n(c2-c2ccncc2)CCC3)cc1 [SKF-105942],0%,0%,20%,0%,5%,5%,13%,1%,6%,0%,20%,0%,8%,10%,13%,8%,9%,14%,32%,0%
CN(C)CCN(C)C(=O)c1cc(-c2ccncc2)c(-c2ccc(Cl)c(O)c2)o1.Cl.Cl [SB-710397],23%,0%,9%,0%,0%,30%,0%,45%,5%,0%,6%,0%,8%,13%,16%,8%,12%,11%,5%,5%
CC1=C(C(=O)Nc2cc3cn[nH]c3cc2F)C(c2ccc(C(F)(F)F)cc2)CC(=O)N1 (stereo not shown) [GSK429286],0%,12%,21%,0%,0%,33%,0%,22%,14%,0%,4%,0%,12%,11%,23%,3%,10%,21%,10%,17%
O=C(Nc1ccc2c(c1)OCO2)NC1CCN(c2ccnc(Nc3ccc(F)cc3)n2)C1 (stereo not shown) [GSK1379724],0%,0%,27%,0%,3%,0%,0%,18%,16%,0%,6%,0%,8%,0%,9%,0%,5%,16%,11%,35%
Cl.NC(=O)c1cccc(Nc2nccc(Nc3ccc(Oc4cccc(Cl)c4)c(Cl)c3)n2)c1 [GW659008],13%,0%,5%,4%,13%,96.9%,0%,0%,0%,5%,3%,0%,0%,3%,19%,0%,0%,0%,16%,68%
COC(=O)c1c(-c2ccccc2)c2cc(OC)ccc2c(=O)n1Cc1ccccc1,0%,22%,0%,12%,0%,0%,5%,0%,3%,9%,35%,1%,43%,0%,1%,0%,23%,35%,27%,0%
Cc1c(Cn2ccn3c(=O)cc(N4CCOCC4)nc23)cccc1C(F)(F)F [GSK2289044],0%,0%,10%,21%,14%,40%,2%,9%,13%,27%,6%,0%,0%,0%,0%,21%,0%,5%,9%,0%
NC(=O)c1nnc2ccccc2c1N,41%,33%,29%,16%,39%,0%,0%,14%,10%,0%,1%,10%,0%,0%,0%,0%,13%,0%,19%,9%
CCn1c(-c2ccccn2)nc2cnccc21 [SB-736398],5%,8%,19%,11%,0%,15%,0%,21%,6%,0%,23%,0%,7%,0%,5%,0%,0%,12%,35%,0%
